Source: the supplement of paper PMC11732987, “Enantioselective OTUD7B fragment discovery through chemoproteomics screening and high-throughput optimisation” (Communications Chemistry, 2025)

Experiments:
Assay in all cases: log2 ratio of Biotin-Ahx-Ub-VS probe labelling (fragment/DMSO); higher = less target engagement (more negative = stronger competition), active = hit call of the paper (q ≤ 0.05, log2 ratio ≤ -1)
Settings in all cases: compound concentration: 200 uM; treatment time: 3 h
USP34 = USP34 (UniProt Q70CQ2)
Outline: (§1)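 Global-median-normalised Spectronaut label-free quantities were compared by unpaired t-test, and values are average log2 ratios of fragment over vehicle. Only proteins with ≥2 unique peptides were used. HEK293T lysate (495 µg per sample) was treated in triplicate with fragment at 200 µM or vehicle for 3 h and then with Biotin-Ahx-Ub-VS at 0.5 µM final for 1 h. Labelled DUBs were then NeutrAvidin-enriched, digested with LysC and trypsin, and run by diaPASEF LC-MS/MS.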

USP36 = target: T1, USP36 (UniProt Q9P275)
T1 sequence (whole entry): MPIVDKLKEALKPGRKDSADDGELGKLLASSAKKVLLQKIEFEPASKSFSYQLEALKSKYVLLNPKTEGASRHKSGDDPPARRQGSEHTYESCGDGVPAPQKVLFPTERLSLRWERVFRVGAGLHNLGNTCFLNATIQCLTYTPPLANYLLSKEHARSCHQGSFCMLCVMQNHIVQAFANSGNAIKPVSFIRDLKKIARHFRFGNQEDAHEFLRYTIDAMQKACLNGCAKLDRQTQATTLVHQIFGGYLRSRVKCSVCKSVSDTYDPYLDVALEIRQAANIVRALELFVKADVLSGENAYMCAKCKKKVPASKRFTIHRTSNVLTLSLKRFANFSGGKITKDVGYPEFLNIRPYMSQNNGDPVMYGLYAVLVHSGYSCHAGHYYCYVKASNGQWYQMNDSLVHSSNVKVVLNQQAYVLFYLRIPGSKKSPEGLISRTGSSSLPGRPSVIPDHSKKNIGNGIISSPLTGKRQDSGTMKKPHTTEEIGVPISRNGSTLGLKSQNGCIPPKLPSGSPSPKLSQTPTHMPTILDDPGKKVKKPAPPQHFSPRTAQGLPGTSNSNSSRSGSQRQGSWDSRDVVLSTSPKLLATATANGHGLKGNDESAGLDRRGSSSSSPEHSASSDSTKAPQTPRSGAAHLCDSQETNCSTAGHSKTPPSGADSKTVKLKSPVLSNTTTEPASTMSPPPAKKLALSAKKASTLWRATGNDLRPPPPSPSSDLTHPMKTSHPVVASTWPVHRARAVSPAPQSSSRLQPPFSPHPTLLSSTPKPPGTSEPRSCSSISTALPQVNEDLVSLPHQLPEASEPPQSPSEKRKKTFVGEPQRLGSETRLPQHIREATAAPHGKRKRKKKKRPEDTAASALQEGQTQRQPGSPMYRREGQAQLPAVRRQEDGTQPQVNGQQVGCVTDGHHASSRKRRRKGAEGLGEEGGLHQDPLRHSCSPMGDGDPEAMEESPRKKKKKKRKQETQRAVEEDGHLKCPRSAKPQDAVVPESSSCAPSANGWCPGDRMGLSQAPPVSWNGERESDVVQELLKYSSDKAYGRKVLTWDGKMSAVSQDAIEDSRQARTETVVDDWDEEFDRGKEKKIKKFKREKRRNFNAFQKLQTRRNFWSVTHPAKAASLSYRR
Outline: as §1

USP38 = target: T2, USP38 (UniProt Q8NB14)
T2 sequence (whole entry): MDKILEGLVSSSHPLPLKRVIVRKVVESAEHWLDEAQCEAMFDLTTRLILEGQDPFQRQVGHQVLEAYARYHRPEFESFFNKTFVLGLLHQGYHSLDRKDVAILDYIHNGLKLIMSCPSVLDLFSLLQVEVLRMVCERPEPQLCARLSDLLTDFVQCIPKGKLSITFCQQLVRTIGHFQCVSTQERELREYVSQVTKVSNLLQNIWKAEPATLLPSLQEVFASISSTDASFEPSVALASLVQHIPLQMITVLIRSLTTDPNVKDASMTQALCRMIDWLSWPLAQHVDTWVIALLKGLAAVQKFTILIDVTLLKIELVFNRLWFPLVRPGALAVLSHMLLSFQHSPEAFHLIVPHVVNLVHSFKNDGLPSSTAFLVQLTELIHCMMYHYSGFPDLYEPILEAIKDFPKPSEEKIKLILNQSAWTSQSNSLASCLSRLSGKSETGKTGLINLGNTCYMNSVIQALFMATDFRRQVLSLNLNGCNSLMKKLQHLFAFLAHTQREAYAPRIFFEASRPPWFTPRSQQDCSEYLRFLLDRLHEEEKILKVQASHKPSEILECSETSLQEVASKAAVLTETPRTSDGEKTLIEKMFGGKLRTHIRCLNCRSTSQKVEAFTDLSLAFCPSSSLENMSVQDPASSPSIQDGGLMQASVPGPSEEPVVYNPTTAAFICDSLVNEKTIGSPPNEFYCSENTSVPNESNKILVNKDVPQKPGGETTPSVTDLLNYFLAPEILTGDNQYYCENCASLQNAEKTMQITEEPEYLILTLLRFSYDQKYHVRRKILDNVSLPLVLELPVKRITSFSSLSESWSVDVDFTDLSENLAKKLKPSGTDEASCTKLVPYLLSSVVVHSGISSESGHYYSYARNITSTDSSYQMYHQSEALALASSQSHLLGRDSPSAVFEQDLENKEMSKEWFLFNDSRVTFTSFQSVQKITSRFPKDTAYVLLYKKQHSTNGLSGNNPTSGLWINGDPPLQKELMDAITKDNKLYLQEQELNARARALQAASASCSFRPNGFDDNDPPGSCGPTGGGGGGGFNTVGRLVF
Outline: as §1

USP39 = target: T3, USP39 (UniProt Q53GS9)
T3 sequence (whole entry): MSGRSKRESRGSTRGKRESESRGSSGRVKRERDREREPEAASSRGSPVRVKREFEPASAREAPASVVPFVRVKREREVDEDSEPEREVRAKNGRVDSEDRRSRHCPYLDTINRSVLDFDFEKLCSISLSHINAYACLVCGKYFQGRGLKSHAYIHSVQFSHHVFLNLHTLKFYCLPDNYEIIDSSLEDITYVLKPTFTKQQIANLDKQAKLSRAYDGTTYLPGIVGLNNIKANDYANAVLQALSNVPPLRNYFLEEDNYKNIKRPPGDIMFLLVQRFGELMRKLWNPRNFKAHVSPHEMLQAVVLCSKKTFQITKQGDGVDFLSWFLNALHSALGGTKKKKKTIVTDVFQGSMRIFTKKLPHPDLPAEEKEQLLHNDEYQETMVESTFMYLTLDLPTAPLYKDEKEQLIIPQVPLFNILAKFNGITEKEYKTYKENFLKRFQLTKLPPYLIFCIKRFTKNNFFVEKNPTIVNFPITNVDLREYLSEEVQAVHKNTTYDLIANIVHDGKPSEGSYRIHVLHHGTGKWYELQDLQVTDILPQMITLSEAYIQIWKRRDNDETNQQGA
Outline: as §1

USP4 = target: T4, USP4 (UniProt Q13107)
T4 sequence (whole entry): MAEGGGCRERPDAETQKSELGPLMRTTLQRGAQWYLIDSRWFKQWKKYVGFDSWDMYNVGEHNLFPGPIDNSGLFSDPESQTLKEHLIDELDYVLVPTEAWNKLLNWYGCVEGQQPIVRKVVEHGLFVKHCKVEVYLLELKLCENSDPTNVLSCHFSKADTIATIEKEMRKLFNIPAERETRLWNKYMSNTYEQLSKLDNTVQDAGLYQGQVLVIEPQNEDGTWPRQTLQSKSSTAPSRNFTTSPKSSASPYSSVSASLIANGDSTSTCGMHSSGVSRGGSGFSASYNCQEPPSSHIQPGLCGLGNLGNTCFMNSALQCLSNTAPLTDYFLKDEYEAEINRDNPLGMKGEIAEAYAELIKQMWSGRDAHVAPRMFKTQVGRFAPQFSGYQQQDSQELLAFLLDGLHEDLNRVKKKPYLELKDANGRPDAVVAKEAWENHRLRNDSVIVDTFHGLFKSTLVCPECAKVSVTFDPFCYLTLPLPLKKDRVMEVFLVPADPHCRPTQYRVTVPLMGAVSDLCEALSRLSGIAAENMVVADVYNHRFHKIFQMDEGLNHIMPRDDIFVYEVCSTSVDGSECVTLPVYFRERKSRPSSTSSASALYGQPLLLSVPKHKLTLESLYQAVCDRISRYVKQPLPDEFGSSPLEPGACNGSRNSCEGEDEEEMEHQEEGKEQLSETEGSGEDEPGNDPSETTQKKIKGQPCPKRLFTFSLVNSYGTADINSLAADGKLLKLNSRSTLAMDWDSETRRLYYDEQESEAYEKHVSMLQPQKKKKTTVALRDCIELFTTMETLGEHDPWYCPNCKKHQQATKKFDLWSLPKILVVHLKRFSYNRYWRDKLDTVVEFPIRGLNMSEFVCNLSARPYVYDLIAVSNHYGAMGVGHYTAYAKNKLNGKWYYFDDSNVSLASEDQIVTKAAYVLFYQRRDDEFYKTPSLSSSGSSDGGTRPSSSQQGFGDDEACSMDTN
Outline: as §1

Measured: log2 ratio of Biotin-Ahx-Ub-VS probe labelling

USP34, sequence (Q70CQ2 whole entry, the tested form may be a part): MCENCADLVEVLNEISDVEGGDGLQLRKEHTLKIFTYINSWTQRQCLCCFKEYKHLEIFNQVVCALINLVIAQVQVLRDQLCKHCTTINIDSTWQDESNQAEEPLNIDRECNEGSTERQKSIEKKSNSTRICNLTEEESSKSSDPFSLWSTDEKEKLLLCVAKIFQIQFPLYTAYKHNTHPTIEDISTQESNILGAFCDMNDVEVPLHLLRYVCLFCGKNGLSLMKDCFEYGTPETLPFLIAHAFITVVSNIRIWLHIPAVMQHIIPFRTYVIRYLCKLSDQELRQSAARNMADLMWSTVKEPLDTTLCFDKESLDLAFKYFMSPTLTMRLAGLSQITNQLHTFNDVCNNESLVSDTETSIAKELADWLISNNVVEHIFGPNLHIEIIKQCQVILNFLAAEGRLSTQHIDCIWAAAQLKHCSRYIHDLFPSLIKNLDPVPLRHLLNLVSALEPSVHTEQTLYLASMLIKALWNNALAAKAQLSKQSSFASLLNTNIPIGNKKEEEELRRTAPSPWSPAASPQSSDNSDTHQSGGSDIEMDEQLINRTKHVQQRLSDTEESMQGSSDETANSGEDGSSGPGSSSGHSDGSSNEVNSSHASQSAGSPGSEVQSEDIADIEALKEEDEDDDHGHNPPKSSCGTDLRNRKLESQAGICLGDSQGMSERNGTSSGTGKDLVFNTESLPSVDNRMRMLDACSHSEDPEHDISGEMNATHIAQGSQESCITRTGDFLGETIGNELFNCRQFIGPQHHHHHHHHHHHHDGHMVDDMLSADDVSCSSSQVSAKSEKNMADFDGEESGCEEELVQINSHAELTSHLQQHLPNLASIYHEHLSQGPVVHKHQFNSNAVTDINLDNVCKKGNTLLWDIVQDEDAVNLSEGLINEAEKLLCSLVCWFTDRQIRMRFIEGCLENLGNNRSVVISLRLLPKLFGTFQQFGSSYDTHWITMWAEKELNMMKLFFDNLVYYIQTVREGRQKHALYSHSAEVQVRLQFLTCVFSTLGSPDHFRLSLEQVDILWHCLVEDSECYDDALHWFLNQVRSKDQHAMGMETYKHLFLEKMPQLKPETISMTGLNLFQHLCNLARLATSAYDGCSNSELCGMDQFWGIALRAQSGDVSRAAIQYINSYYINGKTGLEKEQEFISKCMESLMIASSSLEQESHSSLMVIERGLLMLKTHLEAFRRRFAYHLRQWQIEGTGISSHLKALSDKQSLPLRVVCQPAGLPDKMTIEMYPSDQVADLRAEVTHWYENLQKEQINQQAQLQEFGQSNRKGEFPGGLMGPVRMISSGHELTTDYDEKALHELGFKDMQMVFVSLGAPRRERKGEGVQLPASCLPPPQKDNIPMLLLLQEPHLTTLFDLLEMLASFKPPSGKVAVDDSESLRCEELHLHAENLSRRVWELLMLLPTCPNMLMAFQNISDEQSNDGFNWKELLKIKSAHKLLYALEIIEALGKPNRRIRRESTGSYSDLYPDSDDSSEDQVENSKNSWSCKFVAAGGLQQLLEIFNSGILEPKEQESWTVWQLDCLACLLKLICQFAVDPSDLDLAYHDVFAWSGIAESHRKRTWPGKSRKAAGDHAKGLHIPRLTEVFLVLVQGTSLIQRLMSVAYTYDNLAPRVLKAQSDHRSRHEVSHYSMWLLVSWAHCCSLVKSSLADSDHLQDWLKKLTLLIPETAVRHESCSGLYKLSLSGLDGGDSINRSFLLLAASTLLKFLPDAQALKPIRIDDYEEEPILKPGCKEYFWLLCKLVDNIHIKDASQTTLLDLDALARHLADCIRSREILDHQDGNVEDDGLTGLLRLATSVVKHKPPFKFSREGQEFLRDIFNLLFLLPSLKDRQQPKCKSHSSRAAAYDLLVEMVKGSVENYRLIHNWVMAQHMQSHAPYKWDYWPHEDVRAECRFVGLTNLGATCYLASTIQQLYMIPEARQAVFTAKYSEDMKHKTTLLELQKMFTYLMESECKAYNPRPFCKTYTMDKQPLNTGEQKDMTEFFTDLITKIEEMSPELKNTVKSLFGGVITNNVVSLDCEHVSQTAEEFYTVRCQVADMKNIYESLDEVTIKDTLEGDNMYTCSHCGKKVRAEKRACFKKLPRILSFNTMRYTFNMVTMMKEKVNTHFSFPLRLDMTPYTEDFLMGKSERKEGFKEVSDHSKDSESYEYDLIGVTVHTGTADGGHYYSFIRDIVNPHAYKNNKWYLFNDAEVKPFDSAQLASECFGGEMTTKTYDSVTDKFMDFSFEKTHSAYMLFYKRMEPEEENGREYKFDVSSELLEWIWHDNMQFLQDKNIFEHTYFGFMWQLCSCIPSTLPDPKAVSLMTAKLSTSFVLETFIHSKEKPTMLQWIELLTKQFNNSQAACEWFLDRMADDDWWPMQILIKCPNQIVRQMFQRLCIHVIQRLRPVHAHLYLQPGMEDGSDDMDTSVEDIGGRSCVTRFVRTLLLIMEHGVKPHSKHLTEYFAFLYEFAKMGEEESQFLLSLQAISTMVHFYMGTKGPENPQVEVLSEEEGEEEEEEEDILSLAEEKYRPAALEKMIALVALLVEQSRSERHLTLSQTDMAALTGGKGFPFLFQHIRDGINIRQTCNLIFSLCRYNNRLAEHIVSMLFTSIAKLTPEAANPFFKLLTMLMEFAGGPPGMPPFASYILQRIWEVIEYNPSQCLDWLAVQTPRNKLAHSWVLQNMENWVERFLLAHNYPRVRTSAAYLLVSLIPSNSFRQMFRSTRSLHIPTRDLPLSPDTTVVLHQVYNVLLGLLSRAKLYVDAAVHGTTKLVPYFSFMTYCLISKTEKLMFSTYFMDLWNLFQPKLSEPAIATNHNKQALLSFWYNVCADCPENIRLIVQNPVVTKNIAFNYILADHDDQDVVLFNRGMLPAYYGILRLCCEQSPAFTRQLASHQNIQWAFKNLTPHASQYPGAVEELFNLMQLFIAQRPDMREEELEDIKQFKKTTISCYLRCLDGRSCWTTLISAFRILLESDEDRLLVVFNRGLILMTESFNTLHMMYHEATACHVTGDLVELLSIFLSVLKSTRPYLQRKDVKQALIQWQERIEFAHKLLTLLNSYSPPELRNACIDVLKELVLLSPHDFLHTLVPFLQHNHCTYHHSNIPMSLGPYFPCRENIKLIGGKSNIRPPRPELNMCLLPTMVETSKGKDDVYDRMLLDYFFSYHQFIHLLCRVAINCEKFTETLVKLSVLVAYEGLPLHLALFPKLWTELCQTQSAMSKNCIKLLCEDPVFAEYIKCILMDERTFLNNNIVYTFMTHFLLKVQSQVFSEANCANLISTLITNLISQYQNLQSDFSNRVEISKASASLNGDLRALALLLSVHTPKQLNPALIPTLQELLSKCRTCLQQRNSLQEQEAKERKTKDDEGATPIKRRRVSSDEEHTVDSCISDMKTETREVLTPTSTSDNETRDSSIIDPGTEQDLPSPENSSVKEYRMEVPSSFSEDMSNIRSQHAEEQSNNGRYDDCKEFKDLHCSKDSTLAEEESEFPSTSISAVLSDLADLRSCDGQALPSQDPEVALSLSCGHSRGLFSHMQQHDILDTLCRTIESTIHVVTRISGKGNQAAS

O=C(CCl)Nc1cc(Cl)ccc1C(=O)O
inactive: USP34 0.243 | USP36 0.209 | USP38 0.105 | USP39 0.562 | USP4 0.12
